Values without a mark were called inactive. How the calls were made is not given here.

The target of this assay is Pantothenate synthetase (Mycobacterium tuberculosis (strain ATCC 25618 / H37Rv)) (UniProt P9WIL5). Put plainly: Recombinant Mtb pantothenate synthetase (PanC) inhibitors, coupled enzyme, confirmatory (AID 375).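 Further: 0% = full reaction with vehicle and 100% = no enzyme background.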 The following applies: coupled enzyme assay; at 10 µM, stronger effect = higher value.
Sequence of Pantothenate synthetase (Mycobacterium tuberculosis (strain ATCC 25618 / H37Rv)) (P9WIL5 whole entry, looked up): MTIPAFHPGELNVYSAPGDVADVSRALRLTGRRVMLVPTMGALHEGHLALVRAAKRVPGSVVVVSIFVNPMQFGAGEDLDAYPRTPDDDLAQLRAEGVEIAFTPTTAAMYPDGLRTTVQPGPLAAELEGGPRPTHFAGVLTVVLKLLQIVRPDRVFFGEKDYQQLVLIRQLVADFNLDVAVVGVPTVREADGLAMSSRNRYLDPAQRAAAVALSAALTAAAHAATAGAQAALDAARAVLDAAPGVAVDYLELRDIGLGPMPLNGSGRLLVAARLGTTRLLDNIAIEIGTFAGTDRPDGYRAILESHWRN
The inhibition is how much of the control response was suppressed. For `COCC(=O)Nc1sc2c(c1C(=O)OC)CCC(C)C2` (stereo not given), the inhibition was 6%. Consider `Cc1ccc(S(=O)(=O)N2CCCC2)cc1S(=O)(=O)N1CCCC1`, for which the inhibition was 0%. For `CC1CN(C2CCCCC2)c2nc3c(c(=O)[nH]c(=O)n3C)n2C1` (stereo not given) the value was 2%. For `CCOC(=O)c1ccc(CNC(=O)C(Cc2c[nH]c3ccccc23)NC(C)=O)o1` (stereo not given) the value was 3%; for `CCNc1ccc(C(=O)OCC)cc1NC(=O)c1cc(S(=O)(=O)N2CCOCC2)ccc1C`, 2%. To `CCC(Sc1ncccc1C(=O)O)C(=O)N1CCCC1` (stereo not given) belongs 0%; to `CN(c1ccccc1)S(=O)(=O)c1cc(C(=O)N2CCN(c3ccccn3)CC2)ccc1Cl`, 0%.

In the case of `COC(=O)c1cc(NC(=O)C2COc3ccccc3O2)cc(C(=O)OC)c1` (stereo not given), the inhibition was 0%. As for `O=C(NC1=NCCS1)c1ccc2c(c1)C(=O)N(Cc1ccco1)C2=O`, the inhibition was 0%. For `Clc1ccccc1-c1nnc2sc(-c3ccccn3)nn12` the value was 0%; for `CCOC(=O)N1CCN(C(=O)c2ccc3nc4ccsc4c(=O)n3c2)CC1`, 2%. With `Cc1cc(C)n(C(=O)C23CC4CC(CC(C4)C2)C3)n1`, the inhibition was 0%.

In the case of `CC(C)Cn1c(CN2CCCCC2C)nc2c1c(=O)n(C)c(=O)n2C` (stereo not given), the inhibition is 0%. For `CN(Cc1ccc(-n2cccn2)cc1)C(=O)c1cnn2c1NC(c1ccco1)CC2C(F)(F)F` (stereo not given) the value was 0%; for `O=C(NCC(c1cccnc1)N1CCN(c2ccc(F)cc2)CC1)OCc1ccccc1` (stereo not given), 0%.

As to `COc1ccccc1OCCSc1nc2ccccc2c(=O)[nH]1`, the inhibition is 0%. To `COC(=O)c1sc(S(=O)(=O)N2CCN(c3ccccc3)CC2)c(C(=O)OC)c1C` belongs 10%; to `Cc1ccc(F)cc1NC(=O)Cc1nn(C)c(=O)c2ccccc12`, 1%. For `CCN(CC)CCN1C(=O)C(=O)/C(=C(/O)c2ccc(OC(C)C)cc2)C1c1ccncc1` (stereo not given) the value was 5%; for `Cc1ccc(C(=O)Nc2ccc(Cl)cn2)cc1S(=O)(=O)N1CCOCC1`, 0%. In the case of `c1ccc(-c2ccc(C(c3ccccc3)n3ccnc3)cc2)cc1` (stereo not given), the inhibition was 3%.

As for `CCc1nnc(NC(=O)CCC(=O)Nc2ccccc2)s1`, the inhibition is 4%. `CCn1c(SCC(=O)Nc2cc(NC(C)=O)ccc2OC)nnc1-c1ccccn1`: the inhibition is 2%.

Take `O=C(Cn1ncc2c(=O)oc3ccccc3c21)Nc1nc2ccccc2s1`: the inhibition is 0%. For `CN(C)CC(C(=O)c1ccccc1)c1ccccc1` (stereo not given) the value was 4%; for `CCOC(=O)c1sc(NC(=O)CSc2nc3c(cc2C#N)CCC3)c(C#N)c1C`, 10%; for `COc1ccc(N2CCN(c3oc(COc4ccccc4)nc3C#N)CC2)cc1`, 0%. For `COCc1nnc(NC(=O)c2ccc(S(=O)(=O)N(C)c3ccccc3)cc2)o1` the value was 0%; for `COc1ccc(S(=O)(=O)N2Cc3ccccc3CC2C(=O)Nc2ccc(O)cc2)cc1OC` (stereo not given), 10%. For `CCOP(=O)(c1ccc(N(C)C)cc1)C(O)c1c(Cl)cccc1Cl` (stereo not given) the value was 0%. Take `CC(C)(C)NC(=O)Cn1nnnc1-c1nonc1N`: the inhibition was 4%. To `CC(=O)OC1CSc2nc3ccccc3n2C1` (stereo not given) belongs 0%. On to `O=C(CSc1ccc(-c2ccccc2)nn1)N1CCOCC1`, for which the inhibition is 0%. As for `CCOC(=O)c1c(C)oc2ccc(O)c(CN3CCCCC3)c12`, the inhibition is 12%. For `c1ccc(OCCCn2nnc(-c3ccncc3)n2)cc1` the value was 3%. For `O=C(NCCSc1c[nH]c2ccccc12)c1ccco1` the value was 0%.

Regarding `COc1cc(/C=N/n2c(C)nnc2C)cc(OC)c1OC`, the inhibition is 4%. For the compound `CCOC(=O)C1CCN(c2cc(C)nc3cc(-c4cccc(F)c4)nn23)CC1`, the inhibition is 3%. To `O=C(NCC1CCCO1)c1ccc(C(=O)NCC2CCCO2)cc1` (stereo not given) belongs 0%; to `CCOc1ccc(C(=O)N(Cc2ccc(N(C)C)cc2)C2CCS(=O)(=O)C2)cc1` (stereo not given), 0%.

For the origin of these results see PubChem BioAssay.
